# Results reported in article PMC7819943, “Rice protein-binding microarrays: a tool to detect cis-acting elements near promoter regions in rice”.
# Whole data set: some 35,000 sequences, median “fluorescence intensity (a.u.)” near 10,000, cut for the highest 2% near 52,000. The sample as a whole holds a higher share of the highest values than the screen did.
# Molecular target: T1, OsWOX13 (Oryza sativa, UniProt Q5QMM3 1-267)
# T1 sequence: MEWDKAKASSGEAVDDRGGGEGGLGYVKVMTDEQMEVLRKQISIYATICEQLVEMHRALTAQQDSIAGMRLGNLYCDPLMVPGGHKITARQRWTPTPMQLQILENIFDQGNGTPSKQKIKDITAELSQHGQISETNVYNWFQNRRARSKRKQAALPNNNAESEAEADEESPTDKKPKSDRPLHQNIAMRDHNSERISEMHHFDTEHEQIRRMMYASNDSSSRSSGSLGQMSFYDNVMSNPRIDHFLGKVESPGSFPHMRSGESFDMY
# Assay: protein-binding microarray (RPBM); PBS, 2% BSA, 51.3 ng/ul salmon testes DNA, 50 uM zinc acetate, 200 nM TF, 25 C, 1 h; high values mean tight binding
# Settings: protein: recombinant; tags: N-terminal polyhistidine and DsRed monomer fusion (pET32a); label: CyDye5-dUTP incorporated in the synthesized complementary strand; 3' TTTTT single-stranded linker to array surface; dsDNA, one strand shown
# Summary of the method: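 The binding signal is fluorescence intensity per array feature (arbitrary units). Readings came from an Axon 4000B scanner after a washed, 2% BSA-blocked, double-stranded custom Agilent array had been incubated for 1 h at 25 °C with 200 nM protein and 50 µM zinc acetate. The protein was a Ni–NTA-purified transcription factor fused N-terminally to polyhistidine and DsRed, expressed in E. coli BL21-CodonPlus.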
row,Sequence,binding signal
1,AATCATGGCGTAATTAGGCTTAAAAGATTCGTCTCGCAATCGGAGTCACCTAGTGCAG,3620 fluorescence intensity (a.u.)
2,CACATGATTGATATCTCGTCACTGCTCGTAACTTCAGCCTCGGAGTCACCTAGTGCAG,62100 fluorescence intensity (a.u.)
3,TTTGGGATTATTATAATCTAGATTATTGAGTCATATTACTCGGAGTCACCTAGTGCAG,10300 fluorescence intensity (a.u.)
4,TTCTAATTAGATTTGATAAAGTACTAATATTCATTTTGGTCGGAGTCACCTAGTGCAG,63100 fluorescence intensity (a.u.)
5,TGCTAATGATGGATTAATTAGGCTTAATAAATTCGTCTCGCGGAGTCACCTAGTGCAG,54700 fluorescence intensity (a.u.)
6,AAAATTTAAATTTTCAGGCTTAAATTTGAAATTGATTTTACGGAGTCACCTAGTGCAG,7780 fluorescence intensity (a.u.)
7,TGATTAAAATTGACATTAAAATTATAGTTTTGTGATGACTCGGAGTCACCTAGTGCAG,19100 fluorescence intensity (a.u.)
8,CAGGTGCTCTAACTACTATGTAATTGAACCACTGACATGTCGGAGTCACCTAGTGCAG,5510 fluorescence intensity (a.u.)
9,GAATCTTGAAATTGAGCTGATTAATTTTCTTCTTGTTGAGCGGAGTCACCTAGTGCAG,11800 fluorescence intensity (a.u.)
10,TAATTAATTATAATTAATTAATCCTACTGGTGCTTTCCTTCGGAGTCACCTAGTGCAG,54300 fluorescence intensity (a.u.)
11,TTTTGTGATAGATTTTATATTAAATATATAGTTTTGTTTTCGGAGTCACCTAGTGCAG,23400 fluorescence intensity (a.u.)
12,GTGCATCACCAATCAAAACAGGAGGTGTTTGGAACTCCGTCGGAGTCACCTAGTGCAG,3870 fluorescence intensity (a.u.)
13,ATTATTGACAAAAGCATCTCGATATCTTATGGATTAATATCGGAGTCACCTAGTGCAG,4720 fluorescence intensity (a.u.)
14,ATGGATGACTGTGATATGATATCTTACACATCAATGATAGCGGAGTCACCTAGTGCAG,7720 fluorescence intensity (a.u.)
15,CAAATAAACAGGGTTCAGTCAAACTCAAGTGAATGAATTGCGGAGTCACCTAGTGCAG,11500 fluorescence intensity (a.u.)
16,TTATATAGTTACCAAAATTTGACAGCAAACTAAATGTAGCCGGAGTCACCTAGTGCAG,3680 fluorescence intensity (a.u.)
17,AACAGTTCTGCTGAACCTCTTTTGCCTGCCCAAATCAAAACGGAGTCACCTAGTGCAG,7650 fluorescence intensity (a.u.)
18,ATTAAGATTGATTAATTGTTGCTTGGTTAATAGCCACTTACGGAGTCACCTAGTGCAG,47500 fluorescence intensity (a.u.)
19,TGATCTAATCAATGACAGCGACTTGGTTCCATGTTCTTCCCGGAGTCACCTAGTGCAG,12300 fluorescence intensity (a.u.)
20,GTAAATTGATTTGTATATGGCCATTTCCAACCCAAAACACCGGAGTCACCTAGTGCAG,56300 fluorescence intensity (a.u.)
21,TTTAATTAATCACGCGCTAATAGACTGCTCCGTTTTCCGTCGGAGTCACCTAGTGCAG,55800 fluorescence intensity (a.u.)

row,Sequence,binding signal
1,AATAACTAATTGTACATATTACGACTAATTTGCGAGATGACGGAGTCACCTAGTGCAG,35000 fluorescence intensity (a.u.)
2,ACTAATTAGACTTAAAAGATTTGTCTCATGATTTACTCCCCGGAGTCACCTAGTGCAG,56300 fluorescence intensity (a.u.)
3,ATGTAAATTACTTTTAGGCTTTATTGAATTACTTTTATATCGGAGTCACCTAGTGCAG,7630 fluorescence intensity (a.u.)
4,CCTAATTACGCCATGATTTGATAATATGATGCTACAATAACGGAGTCACCTAGTGCAG,39600 fluorescence intensity (a.u.)
5,ATTAATTATTTATTTCTTATATTACAGATTTTCAGTATATCGGAGTCACCTAGTGCAG,18600 fluorescence intensity (a.u.)
6,CTAATTTAAATTTGTCTCTTTTCTACCCTCAACCATCATTCGGAGTCACCTAGTGCAG,27200 fluorescence intensity (a.u.)
7,ATAGATTGATTTGATAATTTCCTTGAGAGTAACACATGGGCGGAGTCACCTAGTGCAG,65500 fluorescence intensity (a.u.)
8,ATGCGATTGACTAATTAATTGACTGGGCTTTGGCATTGGGCGGAGTCACCTAGTGCAG,65500 fluorescence intensity (a.u.)
9,GAATAACAGACATATCATATTTGTTGCCTCCTGGTGGCTACGGAGTCACCTAGTGCAG,7840 fluorescence intensity (a.u.)
10,CAGCTGTTCTAATGATTTGAGATATATCAAACTTGTCAAACGGAGTCACCTAGTGCAG,3250 fluorescence intensity (a.u.)
11,ATTGACTTGACGACCGCCATGAATTCATCTCATCTCATCTCGGAGTCACCTAGTGCAG,5970 fluorescence intensity (a.u.)
12,TAAATTGAATGGTTTTGTAAGTTGAGGGACGTCATATATCCGGAGTCACCTAGTGCAG,21500 fluorescence intensity (a.u.)
13,AACTTAATTTGATAAGAAAATTTAGTGGAGTCACCACAAGCGGAGTCACCTAGTGCAG,44100 fluorescence intensity (a.u.)
14,TGTTAACTAATTAAATACCCATTATCAAACATTTAATTGACGGAGTCACCTAGTGCAG,22900 fluorescence intensity (a.u.)
15,ATACACCAGTTGATTATAATGACAGTGATATTATGGTGGACGGAGTCACCTAGTGCAG,17800 fluorescence intensity (a.u.)
16,ATCCAATCATTTCAAAACGTATTCCTCAGCACATTAAACGCGGAGTCACCTAGTGCAG,19400 fluorescence intensity (a.u.)
17,CATACATATGTAATTTACTTCGATTCGATTAAATTGGCAGCGGAGTCACCTAGTGCAG,7090 fluorescence intensity (a.u.)
18,TACGCATTGATTAGTTTTGTCAGGTTAGTATAGAATTTAACGGAGTCACCTAGTGCAG,14000 fluorescence intensity (a.u.)
19,ACCAAACGCCTTGATTGAAACCATCGATATACATATGTAACGGAGTCACCTAGTGCAG,34900 fluorescence intensity (a.u.)
20,TTATTAATTTGTAATAGGTGTATTTCGGTCTTATTAAACTCGGAGTCACCTAGTGCAG,19600 fluorescence intensity (a.u.)
21,AATTCAAGCTCATCACTGATTTGATAAGACATTAAGATAGCGGAGTCACCTAGTGCAG,4050 fluorescence intensity (a.u.)
